Results on eight compounds are retold here after PubChem BioAssay (Tox21).

Assay [1] in a line: Nuclear factor erythroid 2-related factor 2/antioxidant responsive element (Nrf2/ARE) small molecule agonists: qHTS cell viability counter screen in human keratinocytes (AID 1919968; active = well fitted curve in the direction sought with a large enough effect in the repeat runs; an effect the other way counts as inactive or inconclusive; also: nearly all actives have a fitted effect of over 55% in size; also: potency is read from the fitted curve at half-maximal effect). The method, boiled down: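 Seed 1,500 KeratinoSens cells per well, then incubate 5 h at 37 C/5% CO2. Add compounds in DMSO and incubate 23 h. Add CellTiter-Fluor, wait 1 h and read fluorescence.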
Background: In qHTS, concentration-response curves come from the screen itself.

The nature of assay [2]: Nuclear factor erythroid 2-related factor 2/antioxidant responsive element (Nrf2/ARE) small molecule agonists: luciferase reporter gene qHTS assay in human keratinocytes (AID 1919969). Also: nearly all actives have a fitted effect of over 35% in size. Also: potency is read from the fitted curve at half-maximal effect. Background: Reporter assays use an easily measured gene product as a stand-in for the process of interest.
In assay [3] the target is Gonadotropin-releasing hormone receptor (Homo sapiens) (UniProt P30968). The assay can be described thus: Human gonadotropin-releasing hormone receptor (GnRHR) small molecule agonists, calcium flux assay in GnRHR-HEK293 cells (AID 1920063). Also: nearly all actives have a fitted effect of over 35% in size. Also: potency is read from the fitted curve at half-maximal effect. A digest of the protocol:
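Cells: HEK293 stably expressing human GnRHR. Steps: overnight (18 h) culture, 1 h calcium dye loading at 37 C, compound addition, kinetic fluorescence read at 480/540 nm. Each compound tested at 15 concentrations in triplicate.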

The target of assay [4] is KiSS-1 receptor (Homo sapiens) (UniProt Q969F8). Description: Human kisspeptin (KISS1R) small molecule agonists, calcium flux assay in KISS1R-HEK293 cells (AID 1920064; active = well fitted curve in the direction sought with a large enough effect in the repeat runs; an effect the other way counts as inactive or inconclusive; also: potency is read from the fitted curve at half-maximal effect). A digest of the protocol:
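Cells plated and incubated 18 h; dye added, 1 h at 37 C; compounds in DMSO pinned in; signal read at 480/540 nm every second for 3 min. Each compound tested at 15 concentrations in triplicate.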

Assay [5] in a line: G protein-coupled receptor (GPCR) small molecule agonists, calcium flux assay: HEK293 wild type cell line counter screen (AID 1920065). A digest of the protocol:
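Counter-screen of the Tox21 10K library for non-specific calcium release: dye-loaded cells received compounds in DMSO and were monitored by kinetic fluorescence (480/540 nm, 3 min). Fifteen concentrations, run in triplicate.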
Background: Calcium assays in cells follow changes in intracellular calcium, usually with a dye or a luminescent sensor.

A short description of assay [6]: p53 small molecule agonists, cell-based qHTS assay with human liver microsomes (AID 1963577).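 Also: p53 response element beta-lactamase reporter cells with liver microsomes plus NADPH.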 A digest of the protocol:
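With metabolic activation: human liver microsomes (0.5 mg/mL final) plus NADPH (0.5 mg/mL final) added alongside compounds to p53RE-bla cells; 16 h 37 C exposure; beta-lactamase read by LiveBLAzer fluorescence.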

A short description of assay [7]: p53 small molecule agonists, cell-based qHTS assay with rat liver microsomes (AID 1963578). The method, boiled down:
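Metabolic activation by rat liver microsomes and NADPH, each 0.5 mg/mL final, added right after compounds to p53RE-bla reporter cells (4,000/well, plated 5 h earlier). 16 h at 37 C, then LiveBLAzer substrate for 2 h at room temperature in the dark; fluorescence read-out.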

A short description of assay [8]: p53 small molecule agonists, cell-based qHTS assay with human liver microsomes: qHTS cell viability counter screen (AID 1963579). Also: nearly all actives have a fitted effect of over 45% in size. Also: potency is read from the fitted curve at half-maximal effect. A digest of the protocol:
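Metabolic activation used human liver microsomes and NADPH, both 0.5 mg/mL final, over 16 hours at 37 C on p53RE-bla cells (4,000/well). Cytotoxicity measured by CellTiter-Glo luminescence, 30 min at room temperature.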

Assay [9] is described as follows: p53 small molecule agonists, cell-based qHTS assay with rat liver microsomes: qHTS cell viability counter screen (AID 1963580). Also: nearly all actives have a fitted effect of over 45% in size. Also: potency is read from the fitted curve at half-maximal effect. The method, boiled down:
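p53RE-bla HCT-116 cells were exposed 16 h at 37 C to compounds with rat liver microsomes (0.5 mg/mL) and NADPH (0.5 mg/mL). Viability was measured in the same wells as ATP content by CellTiter-Glo luminescence.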

Assay [10] is described as follows: p53 small molecule agonists, cell-based qHTS assay (AID 1963582; active = well fitted activation curve with a large enough effect in the signal ratio in the repeat runs, not every such curve was filed as active; the % refers to the signal ratio). The method, boiled down: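 Quantitative HTS in p53RE-bla cells: after a 5 h settling period, compounds delivered in DMSO were left on cells for 16 h at 37 C, and reporter induction was measured as fluorescence following 2 h substrate loading.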
Assay [11] has as its target 5-hydroxytryptamine receptor 2A (Homo sapiens) (UniProt P28223). Description: 5-hydroxytryptamine receptor 2A (HTR2A) small molecule antagonists, cell-based qHTS assay (AID 1963586). Also: nearly all actives have a fitted effect of over 45% in size. Also: potency is read from the fitted curve at half-maximal effect. The method, boiled down: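 Antagonist-mode intracellular calcium assay: DOI (4 nM) added after 5 min compound pre-incubation at room temperature to dye-loaded HTR2A-CHO cells. Fluorescence followed for 3 min, sampled every second.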

For assay [12] the target is unchanged. The assay can be described thus: 5-hydroxytryptamine receptor 2A (HTR2A) small molecule agonists, cell-based qHTS assay (AID 1963587). Also: nearly all actives have a fitted effect of over 30% in size. Also: potency is read from the fitted curve at half-maximal effect. A digest of the protocol:
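CHO cells stably expressing human HTR2A, plated 18 h, loaded with calcium dye 1 h at 37 C. Agonist mode: compounds added and intracellular calcium fluorescence recorded kinetically for 2 min at 1 sec intervals.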

Assay [13] deals with Muscarinic acetylcholine receptor M1 (Homo sapiens) (UniProt P11229). The assay can be described thus: Cholinergic receptor muscarinic 1 (CHRM1) small molecule antagonists, cell-based qHTS assay (AID 1963588). Also: nearly all actives have a fitted effect of over 40% in size. Also: potency is read from the fitted curve at half-maximal effect. The method, boiled down: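 CHRM1-CHO calcium-flux assay, antagonist mode. Cells were seeded 18 h, dye-loaded 1 h at 37 C and given compound for 5 min at RT, then acetylcholine was added at 50nM. FDSS fluorescence was read 3 min; 15 concentrations, three runs.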

The target is the same in assay [14]. Description: Cholinergic receptor muscarinic 1 (CHRM1) small molecule agonists, cell-based qHTS assay (AID 1963589). Also: nearly all actives have a fitted effect of over 35% in size. The method, boiled down:
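Agonist-mode qHTS in CHO cells stably carrying human muscarinic M1. Intracellular calcium is tracked by fluorescence every second after compound transfer; each compound runs at 15 concentrations in three independent runs.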

The nature of assay [15]: cAMP Responsive Elements (CRE) small molecule agonists, cell-based qHTS assay (AID 1963590). The method, boiled down: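 Agonist mode qHTS in CRE-bla HEK 293T cells: compounds dosed from DMSO for 3 h at 37 C/5% CO2, followed by LiveBLAzer B/G FRET substrate for 2 h at room temperature.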
The target of assay [16] is Beta-2 adrenergic receptor (Homo sapiens) (UniProt P07550). The assay can be described thus: Adrenergic beta2 receptor (ADRB2) small molecule antagonists, cell-based qHTS assay (AID 1963592). Also: nearly all actives have a fitted effect of over 50% in size. Also: potency is read from the fitted curve at half-maximal effect. The method, boiled down:
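Cells (CHO, stable ADRB2 overexpression) incubated 18-20hr at 37C; compounds added from DMSO; agonist mix (1nM isoproterenol, 100uM IBMX, 25uM Ro-20-1724) added; 0.5hr RT; d2-cAMP and anti-cAMP-cryptate added; 1hr RT; 665/615 nm read.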

Assay [17] addresses D(2) dopamine receptor (Homo sapiens) (UniProt P14416). Description: Dopamine D2 receptor (DRD2) small molecule agonists, cell-based qHTS assay (AID 1963594). Also: nearly all actives have a fitted effect of over 35% in size. The method, boiled down: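 HEK293 cells stably expressing human DRD2, pre-treated with PDE inhibitor Ro20-1724 (0.1 mM final) and compound 10 min at room temperature, then stimulated with NKH477 (200nM […]) for 30 min. cAMP read by HTRF (665/620 nm).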

Assay [18] has the same target. The assay can be described thus: Dopamine D2 receptor (DRD2) small molecule antagonists, cell-based qHTS assay (AID 1963595; active = well fitted inhibition curve with a large enough effect in the signal ratio in the repeat runs, with a control signal flat; the % refers to the signal ratio; also: potency is read from the fitted curve at half-maximal effect). The method, boiled down:
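DRD2-HEK293; 0.1 mM Ro20-1724; cpd 10 min RT; NKH477 200 nM + quinpirole 12 nM, 30 min RT; HTRF cAMP (cAMP-d2/anti-cAMP cryptate), 665/620 nm ratio after 1 h.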

A short description of assay [19]: p53 small molecule agonists, cell-based qHTS assay: qHTS cell viability counter screen (AID 1963581). Also: nearly all actives have a fitted effect of over 45% in size. Also: potency is read from the fitted curve at half-maximal effect. The method, boiled down: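 Cells: HCT-116 with p53 response element-driven beta-lactamase. Treatment: 16 h, 37 C, compounds in DMSO. Read: CellTiter-Glo luminescence after 30 min RT.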
Assay [20] in a line: cAMP Responsive Elements (CRE) small molecule antagonists, cell-based qHTS assay (AID 1963591; active = well fitted inhibition curve with a large enough effect in the signal ratio in the repeat runs, not every such curve was filed as active; the % refers to the signal ratio). The method, boiled down: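 Antagonist mode: test compounds are co-incubated with the adenylyl cyclase activator NKH477 (0.25 uM final) on CRE-bla HEK293T cells for 3 h at 37 °C, followed by LiveBLAzer substrate loading.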

Records with an inconclusive call do not appear. The source made the active and inactive calls. Unless noted, calls follow the shape of the full dose curve.

Muscarinic acetylcholine receptor M1 (Homo sapiens), sequence (P11229 whole entry, looked up): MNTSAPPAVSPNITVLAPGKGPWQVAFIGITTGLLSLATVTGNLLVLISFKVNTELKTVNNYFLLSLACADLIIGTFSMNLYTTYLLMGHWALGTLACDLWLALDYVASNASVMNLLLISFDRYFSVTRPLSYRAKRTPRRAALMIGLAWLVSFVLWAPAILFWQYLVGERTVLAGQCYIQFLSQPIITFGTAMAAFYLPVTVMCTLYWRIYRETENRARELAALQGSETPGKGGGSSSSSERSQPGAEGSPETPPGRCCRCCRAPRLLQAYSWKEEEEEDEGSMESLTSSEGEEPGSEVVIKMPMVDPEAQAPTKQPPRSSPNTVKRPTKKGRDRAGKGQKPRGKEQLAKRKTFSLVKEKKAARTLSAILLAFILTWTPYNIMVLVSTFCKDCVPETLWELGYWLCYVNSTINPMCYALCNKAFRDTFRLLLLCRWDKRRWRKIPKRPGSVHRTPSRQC
Gonadotropin-releasing hormone receptor (Homo sapiens), sequence (P30968 whole entry, looked up): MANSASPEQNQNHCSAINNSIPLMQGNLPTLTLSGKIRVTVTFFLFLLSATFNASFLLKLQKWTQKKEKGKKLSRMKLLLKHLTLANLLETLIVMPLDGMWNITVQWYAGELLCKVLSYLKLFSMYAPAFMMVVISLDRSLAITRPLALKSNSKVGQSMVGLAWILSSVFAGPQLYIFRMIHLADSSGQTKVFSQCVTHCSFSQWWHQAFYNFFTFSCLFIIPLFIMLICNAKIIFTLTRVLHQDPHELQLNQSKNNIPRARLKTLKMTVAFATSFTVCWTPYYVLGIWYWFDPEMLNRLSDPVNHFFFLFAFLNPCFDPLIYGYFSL
KiSS-1 receptor (Homo sapiens), sequence (Q969F8 whole entry, looked up): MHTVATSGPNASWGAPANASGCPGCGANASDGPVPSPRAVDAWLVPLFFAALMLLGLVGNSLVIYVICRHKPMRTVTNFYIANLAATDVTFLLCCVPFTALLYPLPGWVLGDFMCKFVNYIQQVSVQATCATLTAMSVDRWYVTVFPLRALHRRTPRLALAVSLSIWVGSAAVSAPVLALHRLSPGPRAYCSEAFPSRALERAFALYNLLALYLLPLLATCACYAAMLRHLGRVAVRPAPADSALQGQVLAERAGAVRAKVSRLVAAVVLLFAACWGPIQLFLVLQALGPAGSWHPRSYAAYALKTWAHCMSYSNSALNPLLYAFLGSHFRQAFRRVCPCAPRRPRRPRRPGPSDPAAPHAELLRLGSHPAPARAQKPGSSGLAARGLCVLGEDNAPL
Beta-2 adrenergic receptor (Homo sapiens), sequence (P07550 whole entry, looked up): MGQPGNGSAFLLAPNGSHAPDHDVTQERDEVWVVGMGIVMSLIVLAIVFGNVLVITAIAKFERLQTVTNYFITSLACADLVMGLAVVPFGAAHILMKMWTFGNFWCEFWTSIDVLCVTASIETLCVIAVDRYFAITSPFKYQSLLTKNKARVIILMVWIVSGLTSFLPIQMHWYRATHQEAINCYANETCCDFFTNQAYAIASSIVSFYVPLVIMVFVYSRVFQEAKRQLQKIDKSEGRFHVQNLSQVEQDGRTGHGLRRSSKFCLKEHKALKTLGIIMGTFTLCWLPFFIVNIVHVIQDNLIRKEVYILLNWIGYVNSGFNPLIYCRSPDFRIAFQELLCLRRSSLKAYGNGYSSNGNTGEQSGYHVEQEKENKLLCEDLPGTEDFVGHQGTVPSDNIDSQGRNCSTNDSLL
5-hydroxytryptamine receptor 2A (Homo sapiens), sequence (P28223 whole entry, looked up): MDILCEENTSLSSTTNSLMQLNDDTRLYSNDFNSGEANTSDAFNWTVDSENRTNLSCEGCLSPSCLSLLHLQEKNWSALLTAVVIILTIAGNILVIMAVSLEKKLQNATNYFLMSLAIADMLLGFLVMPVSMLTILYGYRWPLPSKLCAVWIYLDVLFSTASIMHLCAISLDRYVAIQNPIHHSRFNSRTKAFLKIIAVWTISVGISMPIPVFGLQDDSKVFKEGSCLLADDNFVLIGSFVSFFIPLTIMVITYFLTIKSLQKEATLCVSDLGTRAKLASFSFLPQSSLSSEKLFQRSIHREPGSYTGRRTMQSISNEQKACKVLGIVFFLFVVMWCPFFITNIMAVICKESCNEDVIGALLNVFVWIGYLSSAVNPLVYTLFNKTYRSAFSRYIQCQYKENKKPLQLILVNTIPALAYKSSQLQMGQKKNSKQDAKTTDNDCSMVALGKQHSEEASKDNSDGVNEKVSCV
D(2) dopamine receptor (Homo sapiens), sequence (P14416 whole entry, looked up): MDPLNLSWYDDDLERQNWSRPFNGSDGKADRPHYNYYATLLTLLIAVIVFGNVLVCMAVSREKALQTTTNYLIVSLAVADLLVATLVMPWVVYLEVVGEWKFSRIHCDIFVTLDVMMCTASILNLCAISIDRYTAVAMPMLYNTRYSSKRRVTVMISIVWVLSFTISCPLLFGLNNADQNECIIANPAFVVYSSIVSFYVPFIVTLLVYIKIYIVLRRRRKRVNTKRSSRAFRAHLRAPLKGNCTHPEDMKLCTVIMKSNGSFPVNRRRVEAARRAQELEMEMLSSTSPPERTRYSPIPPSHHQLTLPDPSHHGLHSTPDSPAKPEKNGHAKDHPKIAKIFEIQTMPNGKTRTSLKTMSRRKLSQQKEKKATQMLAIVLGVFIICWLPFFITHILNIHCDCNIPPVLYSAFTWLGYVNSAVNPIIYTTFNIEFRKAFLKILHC

On to `CCOC(=O)c1ncn2c1CN(C)C(=O)c1c(I)cccc1-2`, for which the Potency result in assay [1], in assay [2], in [3], in assay [4], in assay [5] and in assay [6] was “inactive” throughout. The Potency result in [7], in assay [8], in assay [9], in [10], in assay [11] and in [12] was “inactive” throughout. The Potency entry in assay [13], in [14], in [15], in [16], in [17] and in assay [18] was “inactive” throughout.
For the compound `CCC[CH2][Sn]([CH2]CCC)([CH2]CCC)[O]C(=O)c1ccccc1`, the Potency in assay [1] was 1.09 µM (active); in [2], 0.969 µM (active); in [3], 4.9 µM (active); in [4], 19.5 µM (active); in assay [8] it was 3.24 µM (active); in assay [9] it was 4.58 µM (active). Moreover, the Potency was 1.62 µM (active) in assay [19]; 1.33 µM (active) in [11]; 21.9 µM (active) in assay [12]; 0.864 µM (active) in assay [16]; 4.86 µM (active) in assay [18]. For the same compound, the Potency result in assay [5], in assay [6], in assay [7] and in assay [17] was “inactive” in each case.
Regarding `O=C1CN2CCOC2(c2ccccc2Cl)c2cc(Cl)ccc2N1` (configuration not stated), the Potency entry in assay [1], in assay [2], in assay [3], in [4], in assay [5] and in assay [6] was “inactive” each time. The Potency result in assay [7], in assay [8], in assay [9], in assay [10], in [11] and in [12] was “inactive” each time. The Potency result in [13], in assay [14], in [15], in assay [20], in assay [16] and in assay [17] was “inactive” throughout. Besides, in assay [18], the Potency entry is “inactive”.
Take `c1ccc2c(c1)Sc1ccccc1N2CC1CN2CCC1CC2` (configuration not stated): in assay [1], the Potency was 33.5 µM (active). Also, the Potency entry in assay [2], in assay [3], in [4], in assay [5], in [6] and in [7] was “inactive” throughout. For the same compound, the Potency entry in assay [8], in assay [9], in assay [19], in [11], in assay [13] and in [14] was “inactive” throughout. The Potency result in assay [16] and in [18] was “inactive” throughout.
Regarding `Cc1cccc(Cc2cnc[nH]2)c1C`, the Potency result in assay [1], in assay [2], in assay [3], in [4], in [5] and in assay [6] was “inactive” throughout. Also, the Potency entry in [7], in assay [8], in assay [9], in assay [19], in assay [11] and in [12] was “inactive” throughout. Moreover, the Potency result in [13], in assay [15], in assay [16], in [17] and in [18] was “inactive” each time.
On to `N#CC(CCc1ccc(Cl)cc1)(Cn1cncn1)c1ccccc1` (configuration not stated), for which the Potency result in assay [1], in assay [2], in assay [3], in [4], in assay [5] and in assay [6] was “inactive” each time. Further, the Potency entry in assay [7], in assay [8], in assay [9], in assay [19], in assay [12] and in assay [14] was “inactive” each time. Moreover, the Potency result in [17] is “inactive”.
For the compound `CCOC(=O)CBr`, the Potency result in assay [1], in assay [2], in [3], in assay [4], in [5] and in assay [6] was “inactive” in each case. Moreover, the Potency result in [7], in assay [8], in assay [9], in assay [10], in [11] and in assay [12] was “inactive” each time. Besides, the Potency entry in [14], in assay [15], in assay [20], in [16], in assay [17] and in assay [18] was “inactive” each time.
`CCCCOC(=O)[C@@H](C)Oc1ccc(Oc2ccc(C#N)cc2F)cc1`: the Potency result in [1], in [2], in [3], in assay [4], in [5] and in assay [6] was “inactive” each time. The Potency entry in assay [7], in [8], in [9], in [19], in assay [11] and in assay [12] was “inactive” each time. For the same compound, the Potency result in assay [14], in assay [16], in assay [17] and in assay [18] was “inactive” each time. For the same compound, the Potency in assay [13] is 1.66 µM (active).
